Assay outcomes as filed in PubChem BioAssay.
ALDH1A1 inh = inhibitors of human aldehyde dehydrogenase 1A1. P00352. Purified ALDH1A1, NADH fluorescence, propionaldehyde substrate. Potency, µM (highest dose often 75.3 µM), without a hit: at the top dose activity, negative = inhibition, most hits filed as inhibitors. 220,000 tested, 7.3% active. AID 1030;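 note: potency is the fitted concentration of half-maximal effect; plate controls were no enzyme wells and a reference inhibitor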
LMNA splice mod = LMNA splicing modulation. AID 1487. 200,000 tested, 0.01% active. HeLa LMNA splicing GFP/RFP minigene ratio, 48 h. Potency, µM (titrated, usually from 46.1 µM), for the others: at the top dose ratio change, negative = inhibition, hits mostly inhibitors; active = well fitted inhibition curve with a large enough effect in the signal ratio, with a control signal flat, not every such curve was filed as active; inconclusive = small, poorly fitted or top-dose-only effect, or effect the other way, or a change in a side signal; the % refers to the signal ratio; note: potency is the fitted concentration of half-maximal effect
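Read-out is the ratio of GFP to DsRed2 object intensity, acquired by 488 nm laser-scanning cytometry on HeLa lamin A-EGFP minigene reporter cells. Compound incubation 48 hrs at 37 °C in Opti-MEM with 2% FBS; DMSO 0.5% final.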
PNC assembly inh = perinucleolar compartment assembly inhibition | 140,000 tested, 3.1% active | activity change (PNC), negative = inhibition, % at 10 µM | PC3M PTB-GFP, PNC prevalence imaging, 16 h; hits give low values;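 active = readout at or below -70, meaning at least 70% loss of cells showing the perinucleolar compartment, a nuclear body marking cancer cells; inconclusive = readout between -30 and a set limit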;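 note: plate controls were DMSO wells for no effect and camptothecin positive control wells for full effect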
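PC3M cells stably expressing PTB-GFP, 750–1000 cells/well, treated 16 h at 37 °C with compound (23 nl of library stock), in duplicate. After paraformaldehyde fixation and Hoechst stain, imaged at 20x; PNC prevalence scored by image analysis.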
HPGD block = HPGD (human) dehydrogenase inhibition; P15428; purified HPGD, NADH fluorescence kinetic, PGE2 substrate; Potency, µM, for inactives: at the top dose activity change, negative = inhibition, actives largely listed as inhibitors; 150,000 tested, 4.3% active; AID 894; note: potency is the fitted concentration of half-maximal effect
Target sequence (P15428 whole entry, looked up): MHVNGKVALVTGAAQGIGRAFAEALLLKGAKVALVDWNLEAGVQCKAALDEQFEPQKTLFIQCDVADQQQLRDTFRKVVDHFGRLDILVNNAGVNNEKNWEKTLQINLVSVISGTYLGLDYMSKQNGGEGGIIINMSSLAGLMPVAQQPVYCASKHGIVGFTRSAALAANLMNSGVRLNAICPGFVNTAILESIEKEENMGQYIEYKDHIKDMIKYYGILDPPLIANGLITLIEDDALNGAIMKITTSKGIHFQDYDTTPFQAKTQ
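NADH formation kinetics: reaction with 30 uM PGE2 and 1 mM NAD+ (final), 20 nM enzyme, Tris-HCl pH 8 with Tween 20, after 15 min compound preincubation at room temperature. Fluorescence change, last versus first of five reads.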
ALOX12 inhib = blocks human 12-lipoxygenase activity | P18054 | purified 12-hLO, xylenol orange hydroperoxide absorbance | Potency, µM (doses to about 57.1 µM), for the others: at the highest dose activity change, negative = inhibition, usual class: inhibitors | 150,000 tested, 0.12% active; active = well fitted inhibition curve with a large enough effect; inconclusive = small, poorly fitted or top-dose-only effect; note: potency is the fitted concentration of half-maximal effect; nearly all actives have a fitted effect of over 55% in size
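Purified human 12hLO (150 nM), preincubated 15 min with compound, then 40 uM arachidonic acid for 30 min, room temperature, Hepes pH 7.0 with 0.01% Triton X-100. Hydroperoxide detected by ferrous iron/xylenol orange; 573/405 nm absorbance ratio gives reaction progress.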
Numbers without * were called inactive; ? = inconclusive; . = not tested or not shown; [ ] = dose if it differs, or a comment. Rows were chosen to be rich in hits. Some 10% of all compounds tested hit in one or more screens of this group. Unless noted, calls come from the whole dose curve; as a rule, active = well fitted inhibition curve with a large enough effect (not every such curve was filed as active); inconclusive = small, poorly fitted or top-dose-only effect, or another doubt; inactive = no such curve, though single readings can be large or run the other way. Unless noted, % is set by controls: 0 for no effect and ±100 for the full control effect.

SMILES | ALDH1A1 inh | LMNA splice mod | PNC assembly inh | HPGD block | ALOX12 inhib
COC(=O)COc1ccc(S(=O)(=O)N2CCN(c3ccc(OC)cc3)CC2)cc1 | -9% | . | . | . | .
Cc1ccccc1OCCN1C(=O)c2ccccc2C1=O | 8% | 8% | -15 | 28µM* | -6%
C=CCn1c(Cc2cccc3ccccc23)n[nH]c1=S | -8% | ? | -25 | 28µM* | -5%
N#Cc1ccc(C(c2nnnn2C2CCCC2)N2CCC(Cc3ccccc3)CC2)cc1 (configuration not stated) | ? | 3% | 52 | -7% | 4%
Cc1cccc(CNc2ccnc(-c3ccccc3CN(C)C)n2)c1 | -3% | -10% | . | -16% | 5%
CC1CCN(c2nc(Cl)nc(Nc3ccc([N+](=O)[O-])cc3)n2)CC1 | 16µM* | 1% | 33 | -20% | -1%
COc1ccc(N2CCN(S(=O)(=O)c3ccc(C(=O)NCc4ccco4)cc3)CC2)cc1 | 7.9µM* | 2% | -12 | -5% | -4%
O=C(Cc1ccc(Cl)cc1)Nc1ccccc1CO | 6% | -4% | -87* | -5% | -7%
O=C(COC(=O)C1(c2ccc(F)cc2)CCCC1)N1CCN(C(=O)c2ccco2)CC1 | 20µM* | ? | ? | -2% | -7%
CN1CC[C@@]2(CCCN(C(=O)c3cc(C(F)(F)F)cc(C(F)(F)F)c3)C2)C1 | -3% | . | . | -3% | 3%
COC(=O)c1ccc(C2C(C#N)=C(N)Oc3cc(C)n(C)c(=O)c32)cc1 (configuration not stated) | 25µM* | 3% | 38 | -12% | -6%
CCC1OC(=O)C(C)[C@@H](O[C@H]2C[C@@](C)(OC)C(O)C(C)O2)C(C)[C@@H](O[C@@H]2OC(C)CC(N(C)C)C2O)[C@@](C)(O)CC(C)C2NC(COCCOC)O[C@H](C2C)[C@@]1(C)O (some centres not stated) | 5% | . | . | -1% | -2%
Nc1nc(CN2CCCCCC2)nc(Nc2ccccc2)n1 | -13% | -10% | ? | -16% | 5%
CC(C)Sc1nc2sc(-c3ccccc3)cc2c(=O)n1N | -12% | 7% | -106* | -25% | 3%
CCOC(=O)C1=C(C)NC(C)=C(C(=O)OCC)C1c1cc2ccc(C)cc2[nH]c1=O | ? | -21% | -111* | -12% | ?
N#CC1=C(SCC(=O)Nc2ccccc2)NC(=O)CC1c1ccc(O)cc1 (configuration not stated) | ? | -6% | 4 | -2% | 12%
NC(N)=NCCN1CCCCCCC1 | 9% | ? | . | -3% | -1%
CCC(NC(=O)/C(=C\c1ccc2c(c1)OCO2)NC(C)=O)C(=O)O (configuration not stated) | 7% | -7% | -125* | -4% | 3%
Cc1ccc(Nc2nnc(SCC(=O)Nc3ccccc3[N+](=O)[O-])s2)cc1 | 0% | -15% | -119* | -12% | 11%
C/C(=N\NC(=S)Nc1ccc(F)cc1)C1CC1 | 15µM* | ? | ? | 0% | -25%
Cc1ccc(CNC(=O)NC2COc3ccccc3C2)cc1 (configuration not stated) | . | 5%[46 µM] | . | . | .
COc1cc(NC2c3ccccc3C(=O)N2Cc2ccc3c(c2)OCO3)cc(OC)c1OC (configuration not stated) | -8% | 18% | -22 | -15% | -4%
COc1ccc(CCC(C)Nc2cccc(F)c2)cc1 (configuration not stated) | 10µM* | 9% | -6 | -18% | -2%
COC(=O)c1ccc(NC(=O)c2ccccc2)o1 | -12% | 15% | -25 | 32µM* | 3%
COc1cccc(CNC(=O)c2cc3oc4ccccc4c3n2C)c1OC | ? | ? | -106* | ? | -7%
SMILES | ALDH1A1 inh | LMNA splice mod | PNC assembly inh | HPGD block | ALOX12 inhib
Cc1cc(C)n(CCc2nc(-c3ccc(C)o3)cs2)n1 | 4µM* | -4% | ? | 25µM* | -14%
CCCCn1nnc(NC(=S)NC(=O)c2cccs2)n1 | 20µM* | -9% | 22 | . | -15%
CCn1c(O)c(N=NC(=O)CNc2cccc(C)c2)c2ccccc21 | 28µM* | 0% | ? | -11% | 1%
CC[C@@H](C)[C@H](NC(=O)OC(C)(C)C)c1nnc(S(=O)(=O)Cc2cc(C)ccc2C)o1 | 4% | ? | 2 | . | -2%
COc1ccc(CNn2c(-c3cccs3)nc3ccccc3c2=O)cc1OC | 25µM* | . | . | . | .
COc1ccc(C(=O)Nc2ccc(S(=O)(=O)Nc3cc(C)nc(C)n3)cc2)cc1OC | 10µM* | ? | . | . | .
COC(=O)[C@H](CCSC)NC(=O)Nc1ccc(S(N)(=O)=O)cc1 | 10% | . | . | . | .
Cc1ccc(-n2ncc(C(=O)N3CCN(C4CCCCC4)CC3)c2C2CCN(C(=O)OC(C)(C)C)CC2)cc1C | . | 0%[46 µM] | . | . | .
COc1ccc(-n2c(=O)c(-c3ccc(F)c(F)c3)nc3cncnc32)cc1 | 6% | -2% | . | . | .
Cc1ccc(C)n1-c1cccc(NC(=O)c2ccccc2)c1 | 12% | -9% | 28 | -10% | 4%
C=CCn1c(O)c(N=NC(=O)CNC(=O)/C=C/c2ccco2)c2ccccc21 | 10µM* | -2% | -1 | -17% | -4%
O=C(O)c1ccccc1C(=O)N(Cc1ccccc1)Cc1ccccc1 | 4% | -6% | 15 | -7% | 10%
Cc1ccc(CNc2oc(-c3ccco3)nc2S(=O)(=O)c2ccccc2)cc1 | 28µM* | -7% | -5 | -25% | -5%
Cc1cc(NC(=O)CSc2nnc(NC(=O)C3CC(=O)N(c4ccccc4C)C3)s2)no1 (configuration not stated) | 20µM* | -5% | ? | -21% | -2%
CCCCC(=O)c1c(O)c2ccccc2oc1=O | -5% | ? | ? | -16% | -2%
CC1CCN(S(=O)(=O)c2ccc(N=NC3=C(O)CC(C)(C)CC3=O)cc2)CC1 | ? | -3% | 19 | -11% | -1%
C/C(=N\Nc1nc2c(s1)CCCC2)c1ccc(Cl)cc1 | 28µM* | ? | ? | -14% | ?
Cc1ccc(C(=O)Nc2cc3c(cc2C)n(C)c(=O)c(=O)n3C)cc1 | . | 1%[46 µM] | . | . | .
Cc1cnc(C(=O)Nc2ccc(N3CCCCC3)cc2)cn1 | 2% | 3%[46 µM] | . | . | .
CCOC(=O)C1=C(CBr)NC(=O)NC1C (configuration not stated) | 14µM* | 0%[46 µM] | . | . | .
CCCCOC(=O)Nc1ccc(C)c(Cl)c1 | 12% | 7% | -20 | 16µM* | -9%
CCN(CC)c1ccc2cc(C=O)c(=O)oc2c1 | ? | ? | -5 | ? | -19%
CC1(C)CC(=O)C2=C(C1)N(c1ccc(F)cc1)C(=O)C2(NC(=O)c1ccccc1F)C(F)(F)F (configuration not stated) | 24% | 2% | 36 | -7% | -2%
O=C(CCN1C(=O)C2C3CCC(C3)C2C1=O)Nc1ccc([N+](=O)[O-])cc1 (configuration not stated) | 3.5µM* | . | . | . | .
